# Screening data as filed in PubChem BioAssay.
# D2 PAM-1 = HTS Assay for Positive Allosteric Modulators of the Human D2 Dopamine Receptor: Primary Screen for Potentiators | HEK293 T-REx D2, calcium flux, EC20 dopamine potentiation | potentiation, % at 10 µM | 340,000 compounds, 0.34% hits | AID 485347, 2010;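 active = potentiation over 3 SD above the plate norm, cut at about 30% in these data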
#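 Calcium flux readout, no-wash dye, 1 read/s. Inducible HEK293 Trex D2 line, overnight 30 C. Compound alone 180 s (agonist flags), then EC20 dopamine, another 180 s to score potentiation.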
# D2 ag-1 = HTS Assay for Allosteric Agonists of the Human D2 Dopamine Receptor: Primary Screen for Agonists | D(2) dopamine receptor (Homo sapiens), P14416 | HEK293 T-REx D2 cells, calcium flux agonist mode | activation, % at 2 µM | 340,000 compounds, 0.53% hits;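 active = activation over 3 SD above normal in the single-dose calcium agonist read, cut at about 30% in these data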
#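 HEK293 Trex D2 cells, tetracycline-induced, o/n 30 C 5% CO2; no-wash Ca dye, RT 30–90 min; 10-cycle baseline, 23 nl cpd added, kinetic Ca read 180 s; agonist hits = positive Ca response.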
# D2 antag = HTS Assay for Allosteric Antagonists of the Human D2 Dopamine Receptor: Primary Screen for Antagonists; D(2) dopamine receptor (Homo sapiens), P14416; HEK293 TREx D2 cells, calcium flux, dopamine EC80; inhibition, % at 10 µM; 340,000 compounds, 2% hits; AID 485344, 2010; in the data active = inhibition above about 30%; inactive = below that, where a call was filed
#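 Calcium mobilization kinetics were recorded at 1 s intervals in tetracycline-induced HEK293 T-REx D2 cells, first for 180 s after compound addition and then 180 s after EC80 dopamine.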
# D2 ag-2 = Beta-Arrestin HTS for Positive Allosteric Modulators of the Human D2 Dopamine Receptor: Agonists | D(2) dopamine receptor (Homo sapiens), P14416 | DiscoveRx PathHunter D2 beta-arrestin, luminescence, 90 min; 100% = 57 uM dopamine signal | activation, % (no concentration beside the values) | 360,000 compounds, 0.084% hits | AID 624465, 2012; in the data active = activation above about 40%; inconclusive = between about 15% and that limit
#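 Agonist mode: compounds alone added to overnight-plated D2 PathHunter cells for 90 min at 37 C, with 57 uM final dopamine (EC100) defining full response. Beta-arrestin recruitment detected by chemiluminescent reagent, read after 1 h at ambient temperature.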
# D2 PAM-2 = Beta-Arrestin HTS for Positive Allosteric Modulators of the Human D2 Dopamine Receptor: Potentiators; DiscoveRx D2 beta-arrestin cells, luminescence, 90 min; 100% = 57 uM dopamine signal; potentiation, % (concentration not given with the values); 360,000 compounds, 0.23% hits; AID 624464, 2012; in the data active = potentiation above about 50%; inconclusive = mostly about 30% to 49%
#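 PathHunter D2 cells, attached overnight at 37 deg C, received compound in DMSO plus dopamine at EC20 (50 nM final) for 90 min at 37 deg C. Beta-arrestin recruitment was read as luminescence after 1 h with detection reagent at ambient temperature.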
# D3 arrestin ag = qHTS of D3 Dopamine Receptor Agonist: D3 Dopamine Receptor B-arrestin Agonist Confirmatory Assay; shares compounds with D2 ag-1; DiscoveRx D3 beta-arrestin cells, luminescence, 90 min; Potency, µM (titrated, usually from 76.9 µM), most hits filed as activators; 2,300 compounds, 4% hits; AID 720506, 2013; note: nearly all actives have a fitted effect of over 70% in size
# Target sequence (P35462 whole entry, looked up): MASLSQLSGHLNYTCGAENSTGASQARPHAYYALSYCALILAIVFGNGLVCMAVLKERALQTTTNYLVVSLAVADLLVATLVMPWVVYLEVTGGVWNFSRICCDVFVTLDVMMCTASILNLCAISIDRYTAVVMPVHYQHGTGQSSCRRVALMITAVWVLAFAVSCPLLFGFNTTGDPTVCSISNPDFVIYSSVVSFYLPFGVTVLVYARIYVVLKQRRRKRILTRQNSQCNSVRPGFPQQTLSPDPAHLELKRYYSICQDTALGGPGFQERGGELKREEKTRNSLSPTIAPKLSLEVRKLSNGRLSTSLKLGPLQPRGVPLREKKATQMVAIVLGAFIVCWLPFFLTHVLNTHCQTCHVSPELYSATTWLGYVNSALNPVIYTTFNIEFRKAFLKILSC
# D2 ag-3 = qHTS of D3 Dopamine Receptor Agonist: D2 Dopamine Receptor B-arrestin Agonist Counterscreen; shares compounds with D2 ag-1; DiscoveRx PathHunter D2 beta-arrestin, luminescence, 90 min; response scale: percent relative to full dopamine signal; Potency, µM (doses to about 76.9 µM), usual class: activators; 2,300 compounds, 5.9% hits; note: nearly all actives have a fitted effect of over 70% in size
# A number is an active result; n = inactive; u = inconclusive; x = no result shown. Rows were chosen to be rich in hits. Some 2.4% of all compounds tested hit in one or more screens of this group. Unless noted, calls come from the whole dose curve; as a rule, active = well fitted activation curve with a large enough effect; inconclusive = small, poorly fitted or top-dose-only effect; inactive = flat fitted curve, though single readings scatter.
SMILES,D2 PAM-1,D2 ag-1,D2 antag,D2 ag-2,D2 PAM-2,D3 arrestin ag,D2 ag-3
Fc1ccc(CNCCc2c[nH]c3ccccc23)cc1,n,n,n,n,n,x,x
NC(=O)c1ccc(OCCC(O)N2CC=C(c3ccc(F)cc3)CC2)cc1 (stereo not drawn),n,35,65,n,n,u,u
O=C(Nc1ccc(Br)cc1C(=O)c1ccccc1Cl)c1ccc(Br)cc1,n,n,x,x,x,x,x
CC(C)[C@@]1(NC(=O)[C@@H]2C[C@@H]3c4cccc5[nH]cc(c45)C[C@H]3N(C)C2)O[C@@]2(O)[C@@H]3CCCN3C(=O)[C@H](Cc3ccccc3)N2C1=O,n,91,101,n,n,n,u
COc1ccccc1N1CCN(Cc2cccc(OC)c2O)CC1,n,74.0,81.3,n,n,n,n
Cc1ccc(NC(=O)CN2C(=O)CN=C(c3ccccc3)c3ccccc32)cc1,n,n,x,x,x,x,x
C[C@]12CCC3C(CC[C@H]4C[C@@H](O)CC[C@]34C)[C@H]1CC[C@H]2O (stereo partly drawn),x,x,x,n,n,x,x
CN1C(=O)N(C)C(=O)C2(Cc3ccccc3N3CCCC32)C1=O (stereo not drawn),n,n,n,n,n,x,x
Fc1ccccc1CNCCc1c[nH]c2ccccc12,n,n,n,n,n,n,n
C[C@H]1CC[C@@]2(C)[C@@H](CC[C@@H]3[C@@H]2CC[C@]2(C)[C@@H](O)CC[C@@H]32)C1,n,n,69,n,n,n,n
CN1C(=O)CC(c2ccccc2)Nc2ccccc21 (stereo not drawn),n,n,n,n,n,n,n
CCOc1ccc(N2C(=O)NC(=O)/C(=C\c3ccc(N4CCOCC4)cc3C)C2=O)cc1,n,55,n,n,n,n,n
Cc1cccc(Cn2cccc(C(=O)Nc3nc4ccccc4s3)c2=O)c1,n,n,x,x,x,x,x
O=[N+]([O-])c1cccc(O)c1,n,n,36.1,n,n,n,n
O=C(CN1CC=C(c2ccccc2)CC1)Nc1c(Cl)cccc1Cl,n,n,n,n,n,x,x
